Most compounds without a hit are left out; they make up all but 4.3% or so of the library.
GLP1R inv ag = inverse agonists of human GLP-1 receptor. HEK293 GLP-1R CRE-luciferase, luminescence, 24 h; GLP-1R form is constitutively active. Potency, µM (doses to about 38.3 µM), without a hit: at the highest dose activity change, negative = inhibition, usual class: inhibitors. 410,000 compounds, 1.6% hits; note: potency is the fitted concentration of half-maximal effect; % is set by controls: 0 for no effect and ±100 for the full control effect; nearly all actives have a fitted effect of over 55% in size
Target sequence (P43220 whole entry, looked up): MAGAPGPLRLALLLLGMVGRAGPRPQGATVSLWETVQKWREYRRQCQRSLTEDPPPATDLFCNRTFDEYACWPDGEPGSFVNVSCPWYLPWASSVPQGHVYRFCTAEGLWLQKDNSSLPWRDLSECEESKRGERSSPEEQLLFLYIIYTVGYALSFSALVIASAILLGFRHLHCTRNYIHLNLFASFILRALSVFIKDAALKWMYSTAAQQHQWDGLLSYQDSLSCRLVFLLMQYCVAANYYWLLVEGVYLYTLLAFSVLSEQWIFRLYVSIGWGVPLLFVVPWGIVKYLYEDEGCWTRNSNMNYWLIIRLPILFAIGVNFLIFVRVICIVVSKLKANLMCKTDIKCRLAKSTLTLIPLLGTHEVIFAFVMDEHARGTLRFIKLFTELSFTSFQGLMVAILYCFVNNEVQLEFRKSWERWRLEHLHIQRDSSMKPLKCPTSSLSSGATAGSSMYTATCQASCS
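Using stably transfected HEK293 (constitutively active GLP-1R, cAMP-luciferase reporter), compounds were incubated 24 hr and luciferase measured by luminescence.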
DRD3 agonist = activates the human D3 dopamine receptor. max activation, %. 410,000 compounds, 0.58% hits. D3R DiscoveRx beta-arrestin cells, luminescence, 90 min. P35462. AID 652048; in the data active = max activation above about 30%; note: 0% is about no effect
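Cells at 1500/well, incubated overnight, then treated with pinned compounds (dopamine as control) for 90 min at 37 degrees C. DiscoveRx reagent added for 30 - 60 minutes at room temperature; luminescence read.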
GLP1R ag = agonists of human GLP-1 receptor | HEK293 GLP-1R CRE-luciferase, luminescence, 4-6 h; cells express a hypersensitive GLP-1R form | Potency, µM (highest dose often 45.6 µM), for the others: at the top dose activation, hits mostly activators | 380,000 compounds, 0.007% hits | P43220; note: potency is the fitted concentration of half-maximal effect; % of control where 0% means no effect
DRD3 antagonist = antagonists of human D3 dopamine receptor | D3R cells, DiscoveRx beta-arrestin luminescence, antagonist mode; hits give low values | max response, negative = inhibition, % | 360,000 compounds, 2.5% hits | AID 652054; in the data active = max response below about -50%; inconclusive = no clear call, values can overlap the other calls; note: % is set by controls: 0 for no effect and ±100 for the full control effect
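Cells plated overnight at 1500 cells/well, then exposed to library compounds with dopamine controls for 90 minutes at 37 degrees C. DiscoveRx reagent added for 30–60 minutes at room temperature; luminescence read, quantitative HTS format.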
The depositor's hits bear a star; ? = inconclusive; · = no result given; ! = not active in a repeat. Unless noted, calls come from the whole dose curve; as a rule, active = well fitted curve in the direction sought with a large enough effect; inconclusive = small, poorly fitted or top-dose-only effect, or another doubt; inactive = no such curve, though single readings can be large; an effect the other way counts as inactive or inconclusive.

SMILES | GLP1R inv ag | DRD3 agonist | GLP1R ag | DRD3 antagonist
Cc1cc(C)n(/N=C/c2cc(Cl)cc(Cl)c2O)c(=O)c1 | -34% | -28 | 9% | -77*
Cc1ccc2nc(N(CCCN(C)C)C(=O)CCc3ccccc3)sc2c1 | ? | -25 | 9% | ?
Cc1ccc(NC(=O)Cn2cc(C(=O)c3ccco3)c3ccccc32)c(C)c1 | -15% | -6 | · | ·
CCC(C)c1ccc(OCc2ccc(C(=O)O)o2)cc1 (stereo not given) | 2µM* | 1 | -8% | -1
Nc1cc(=O)nc(SCC(=O)Nc2ccc(F)cc2)n1-c1ccc(Cl)cc1 | -6% | 4 | · | ·
CC(C)C(=O)Nc1cccc(COc2ccccc2CN(Cc2ccccc2)C(=O)OC(C)(C)C)c1 | 11µM* | -9 | 5% | 5
Cc1cc(N2CCN(C)CC2)nc2ccc(NC(=S)N3CCCCCC3)cc12 | 11µM* | -14 | 21% | -12
COC(=O)c1ccc(NC(=O)N2CCc3c([nH]c4ccccc34)C2c2ccc(C)cc2)cc1 (stereo not given) | 4.5µM* | -20 | · | ·
CCCC(=O)n1nc(-c2cccnc2)nc1NCc1ccc(OC)cc1 | 2% | 57*! | 4% | 2
O=C(c1cccc(C(=O)N(c2ccccn2)C2CCCCC2)c1)N(c1ccccn1)C1CCCCC1 | ? | -10 | 3% | -54*
O=C(c1ccc(CN2CCc3ccccc3C2)cc1)N1CCN(c2ccc(F)cc2)CC1 | 2µM* | -9 | 0% | -65*
CC1Cc2nc(SCC(=O)NCC3CCCO3)n(C)c(=O)c2S1 (stereo not given) | 1% | 14 | 1% | -53*
Cc1cn([C@@H](CCCCNC(=O)OC(C)(C)C)C(=O)NCCCCCCCCCCC(=O)N2CCN(C(=O)OC(C)(C)C)CC2)nn1 | ? | 66* | -24% | 89
CCOc1ccc(C(=O)Oc2c(Sc3ccccc3)c(C)nn2C(C)(C)C)cc1OCC | ? | -1 | · | ·
O=S(=O)(c1cccc(C(F)(F)F)c1)N(CCCN1CCOCC1)Cc1cccs1 | ? | -19 | 1% | -80*!
COc1ccc(N2CCN(CCCNC(=O)c3ccc4nc(Cc5ccccc5)oc4c3)CC2)cc1 | ? | 4 | · | ·
O=C(COC(=O)CC1CC2CCC1C2)NCc1ccc(F)cc1 (stereo not given) | -14% | -6 | 16% | -6
Cc1cn2c(=O)c(S(=O)(=O)Nc3ccc(OC(F)(F)F)cc3)c(C)nc2s1 | ? | 7 | · | ·
COc1cccc(N2CC(C)Cn3c2nc2c3c(=O)n(CCN3CCOCC3)c(=O)n2C)c1 (stereo not given) | -3% | -5 | -17% | -64*
C[C@@]12C(C[C@H](O)[C@@]34C[C@@H](CCC13)[C@@H](CO)C4=O)[C@](C)(C(=O)O)CC[C@@H]2O (stereo not given in full) | 30% | -9 | -3% | 0
C[C@@H]1CN([C@@H](C)CO)S(=O)(=O)c2ccc(Br)cc2O[C@H]1CN(C)C(=O)C1CCCCC1 | -23% | -4 | 8% | -13
C=CCOc1c(Br)cc(CNc2ccc(NC(=O)CCC)cc2)cc1OCC | 8.9µM* | 1 | -2% | 24
Cc1ccc(Sc2ccc(CN3CCCC3)cc2[N+](=O)[O-])cc1 | ? | -20 | 3% | -79*
COc1ccc(CNC(=O)c2cc3c(=O)n(Cc4cccs4)ccc3nc2C)cc1 | ? | -10 | · | ·
COc1ccc(-c2noc(N3CCN(c4ccc(C)cc4)C(C)C3)n2)cc1OC (stereo not given) | 1% | 19 | · | ·
SMILES | GLP1R inv ag | DRD3 agonist | GLP1R ag | DRD3 antagonist
Clc1cccc(-n2ncc3c(NC4CCCCCC4)ncnc32)c1 | 10µM* | -12 | · | ·
Cc1nnc(SCC(=O)NC2CCCCC2)n1-c1ccccc1 | 13% | 3 | 0% | 25
NS(=O)(=O)c1ccc(N2N=C(c3ccccc3)CC2c2cccc(Br)c2)cc1 (stereo not given) | ? | 47* | 0% | 21
Clc1ccc2scc(CN3CCCCC3)c2c1 | -16% | -58 | -3% | -88*
CN(C)CCNC(=O)C1CCN(Cc2cc3ccccc3n2Cc2ccccc2)CC1 | ? | -3 | · | ·
Cc1ccc2ccc3cccnc3c2n1 | ? | -3 | 16% | -19
COc1ccc(CCC(C)N2CCC(Oc3ccc(C(=O)N4CCCC4)cc3)CC2)cc1 (stereo not given) | ? | -23 | -1% | -20
COc1ccc(/C=N/NC(=O)c2ccc3c(c2)OCCO3)cc1[N+](=O)[O-] | 14% | -1 | -4% | ?
COc1ccccc1CNCC(O)Cn1c2ccccc2c2ccccc21 (stereo not given) | ? | 1 | 6% | 17
CCN(CCCNC(=O)c1nn(-c2ccc(C)cc2)c(=O)c2c1c1ccccc1n2C)c1cccc(C)c1 | 4% | -11 | · | ·
CC1CCN(C(c2cccs2)c2nnnn2Cc2ccccc2)CC1 (stereo not given) | 10µM* | 2 | -4% | 6
CCOc1ccc(S(=O)(=O)Nc2cc(C)ccn2)c2ccccc12 | 45% | 32* | -7% | 56
Cc1cccc(OCc2nnc(SCC(=O)N3CC(=O)Nc4ccccc43)o2)c1 | ? | 14 | -6% | 21
CN=C(C[N+](=O)[O-])NCCSCc1ccc(CN(C)C)o1 | 5% | -66 | 3% | -59*
COC(=O)c1cc2c(C)c(C)c3ccccn3c-2c1C(=O)OC | 19% | 4 | 10% | -52*
Oc1ccc(CNc2ccccc2)c2cccnc12 | 6.3µM* | -4 | -10% | 10
Cc1noc(C)c1CCC(=O)NC1CCCN(Cc2ccc(Cl)cc2)C1 (stereo not given) | -5% | -8 | -6% | -18
C/C=C(/CC[C@@H](C)[C@H]1CC[C@H]2C3=CC[C@H]4[C@H](C)[C@@H](O)CC[C@]4(C)[C@H]3CC[C@]12C)C(C)C | · | 9 | · | ·
CN(C)CCOC(c1ccc(Cl)cc1)c1ccccn1 (stereo not given) | 5% | 41*! | -3% | -2
CC(C)c1ccc(Nc2nc(NCc3ccco3)nc(N3CCOCC3)n2)cc1 | 2.2µM* | 0 | 9% | 0
Cc1cc(N2CCCC2)nc(-c2ccccc2O)n1 | 2% | 1 | -2% | 31
CN(C)CCCN(C(=O)C1=COCCO1)c1nc2ccc(Br)cc2s1 | 2µM* | -12 | 0% | -15
CNCCCOc1ccc2c(c1)CCC2 | ? | -9 | 7% | 1
CCN(CC)CCCNC(=O)C1CCN(S(C)(=O)=O)CC1 | -2% | 1 | · | ·
Cc1cccc(CN2C(=O)c3ccccc3S(=O)(=O)c3ccc(C(=O)NC4CCCCC4)cc32)c1 | -21% | -11 | 1% | ·
Cc1cc(S(=O)(=O)N2CCN(c3ccc(F)cc3)CC2)c(C)s1 | 10µM* | -3 | 7% | -8
CCOc1ccccc1NC(=O)CN1C(=O)COc2ccc(S(=O)(=O)Nc3ccccc3)cc21 | ? | -13 | 0% | ·
CCOC(=O)c1oc2cc(O)ccc2c(=O)c1-c1csc(C)n1 | -14% | -3 | 11% | -1
COc1ccc(N2CCN(Cc3nc4scc(-c5ccccc5)c4c(=O)[nH]3)CC2)cc1 | ? | -1 | -3% | -16
